TRPM1 prom inh = inhibitors of MITF-dependent TRPM1 promoter reporter, primary screen, cell-based, SK-MEL-5, single point, luciferase. SK-MEL-5 TRPM1 promoter luciferase, 24 h. inhibition, % at 12.5 µM. 330,000 compounds, 0.83% hits;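 active = mean inhibition across replicates of 60% or more, whatever share of single replicates reaches that level; inconclusive = some that reach 60%, reason not given; inactive = mean inhibition across replicates below 60%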
CF NFkB block = inhibitors of PAF-induced NF-kB signaling, primary screen, cell-based, GFP fluorescence, uHTS; inhibition, % at 5 µM; 360,000 compounds, 0.86% hits; AID 588850, 2011; KKLEB NF-kB-GFP reporter, GFP fluorescence overnight;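 active = at least 50% inhibition at 5 µM, scaled per plate between neutral and stimulator controls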;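 note: PAF is a Pseudomonas aeruginosa culture filtrate used as stimulus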
LMP1 NFkB inh = EBV LMP1-driven NF-kappaB luciferase reporter inhibitors, primary screen, cell-based, luminescence, single point; LMP1-induced NF-kappaB luciferase reporter cells; inhibition, % at 12.5 µM; 350,000 compounds, 0.69% hits; AID 504558, 2011; in the data active = inhibition above about 41%; inconclusive = no clear call, values can overlap the other calls
Peg3 prom inh = Peg3 promoter-driven luciferase inhibitors, primary screen, cell-based, HeLa, luciferase luminescence. HeLa PEG-Prom luciferase reporter, overnight. inhibition, % at 20 µM. 360,000 compounds, 1.7% hits;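 active = inhibition of at least 50% at 20 µM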
KKLEB tox = cytotoxicity in KKLEB CF airway cells, primary screen, cytotoxicity control for CF NF-kB inhibitor project, cell-based, uHTS, fluorescence assay plates | activity change (cytotoxicity), % at 5 µM | AID 602141, 2011 | KKLEB CF airway cells viability, ATPlite luminescence, overnight; stronger effect = lower value; cells stimulated with P. aeruginosa culture filtrate | 360,000 compounds, 0.36% hits;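 active = corrected activity change at or below -50% at 5 µM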
HIF-2a inh = HIF-2a reporter inhibitors, primary screen, luminescence, 786-0 RCC cells; 786-0 RCC cells HIF-2a reporter, luciferase luminescence, overnight; inhibition, % at 18.8 µM; 360,000 compounds, 0.72% hits;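 active = inhibition of the luminescence signal of 40% or more relative to plate controls, in a single-dose primary screen at 18.75 µM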
Hits are given with their value; i = inactive; ? = inconclusive; nt = no result given. An excerpt weighted towards active compounds, which were near 3% of everything screened.

SMILES	TRPM1 prom inh	CF NFkB block	LMP1 NFkB inh	Peg3 prom inh	KKLEB tox	HIF-2a inh
NC(CCc1ccccc1)c1csc(Nc2ccc(C(F)(F)F)cn2)n1 (stereo not drawn)	nt	i	nt	109.6	i	i
C/C(=N\NC(=O)c1ccc(Cl)c(Cl)c1)c1ccccn1	65	i	73	i	i	i
CCn1c2ccccc2c2cc(/C=N/NC(=O)c3ccccc3)ccc21	i	i	79	i	i	i
OC(CNCCc1ccc(C(F)(F)F)cc1)COC(c1ccccc1)c1ccccc1 (stereo not drawn)	i	i	i	111.0	i	i
COc1ccc(Nc2nc(N3CCCC3)c3ccccc3n2)cc1	i	i	i	60	i	i
COc1ccc(C2(CO)OC(CO)C(O)C2O)cc1 (stereo not drawn)	i	i	i	i	i	i
CCOC(=O)C1CCCN(C(=O)c2cc(C)oc2C)CC1 (stereo not drawn)	nt	i	nt	i	i	i
COCCNC(=O)C1(C)CCCN(C(=O)c2ccc(C)c(F)c2)C1 (stereo not drawn)	nt	i	nt	i	i	i
O=C(O)c1c2c(nc3ccccc13)/C(=C/c1ccc(O)cc1)CC2	i	i	53	i	i	i
O=C1C=C(NCc2ccccc2)c2ccccc2C1=O	104.3	i	i	i	i	i
Clc1ccc(-n2ncc3c(N4CCCC4)ncnc32)cc1	i	i	52	i	i	i
COc1cc(CNCc2ccc(OC)c(OC)c2OC)cc(OC)c1	i	i	i	71.5	i	i
CC1(C(=O)N/N=C/c2ccc([N+](=O)[O-])o2)CC1(Br)Br (stereo not drawn)	74	i	i	i	i	i
CCCCN(C=O)c1c(CC)nc2c(OCc3ccccc3C)cccn12	nt	i	nt	i	i	i
COC(=O)CCC(NS(=O)(=O)OCC(Cl)(Cl)Cl)c1ccccc1 (stereo not drawn)	i	i	i	i	i	i
O=[N+]([O-])c1ccc(N/N=C/c2sc(N3CCOCC3)nc2-c2ccccc2)c(S(=O)(=O)Nc2ccccc2Cl)c1	65	i	i	68	i	i
CCCc1c(C(=O)N/N=C/C=C/c2ccccc2)nnn1-c1nonc1N	nt	i	i	i	i	i
Cc1ccccc1S(=O)Cc1ccc(C(=O)N2CCN(C3CCCCC3)CC2)o1 (stereo not drawn)	nt	i	i	i	i	i
CCC(/C=C1\Sc2ccc(OC)cc2N1CCO)=C\c1sc2ccc(OC)cc2[n+]1CCO	96	i	46	i	i	i
O=C1C(C=Nc2ccccc2)=C(O)c2ccccc21	i	i	i	i	i	i
CCOC(=O)c1c(C)[nH]c(C(=O)N(C)CC(=O)Nc2ccc(OCC)c(OCC)c2)c1C	nt	i	i	i	i	i
Cc1ccc(-n2nc(C(=O)NCc3ccc(C)o3)c3c4ccccc4n(C)c3c2=O)cc1	i	i	49	i	i	i
COc1ccc(-n2nc(C(=O)NCc3ccco3)c3c4ccccc4n(C)c3c2=O)cc1	i	i	i	i	i	i
O=C(Nc1ccccc1)Nc1cc(OCC(F)(F)F)cc(OCC(F)(F)F)c1	85	i	i	i	-51	i
Cc1nnc(NC(=O)CC23CC4CC(CC(C4)C2)C3)s1	nt	i	i	i	i	i
SMILES	TRPM1 prom inh	CF NFkB block	LMP1 NFkB inh	Peg3 prom inh	KKLEB tox	HIF-2a inh
CCCOc1ccc(/C=C2/C(=O)ON=C2C)cc1OCC	i	i	i	50	i	i
CCN(CC)S(=O)(=O)c1ccc(C)c(C)c1	i	i	i	i	i	i
O=C(O)c1cc2c(s1)-c1ccccc1CC2	i	i	i	i	i	i
CCNC(=O)C1CCCN(C(=O)c2cccs2)CC1 (stereo not drawn)	nt	i	nt	i	i	i
COc1ccccc1NS(=O)(=O)c1cc(NC(=O)c2ccc(Cl)nc2)ccc1Cl	64.1	i	i	50.2	i	i
CCC[C@H]1CN(Cc2ccccc2)C(=O)[C@@H]1CC(=O)NC	nt	i	i	i	i	i
CCN1CCN(Cc2ccc(NC(=O)c3cc(NC(=O)c4cnn(-c5ccccc5)c4N)cc(OC)c3)cc2C(F)(F)F)CC1	79.3	i	i	i	i	i
O=C(N/N=C/c1cc(Br)ccc1O)c1ccccc1Cl	i	i	51	i	i	i
Cc1ccc(NC(=O)Cc2nnc(SCC(=O)NC3CCCC3)n2C)cc1C	i	i	45	i	i	i
COc1cccc(-c2sc3ccc(OC)cc3c2-c2ccc(O)cc2)c1	i	i	i	i	i	i
CC1=C(C(=O)N(C)C)CC(CC(=O)NCC2CCCCC2)C(=O)N1CCCN1CCCC1=O (stereo not drawn)	nt	i	i	i	i	i
Cc1ccsc1/C=C/c1ccc2ccccc2n1	i	i	70	i	i	i
C#CCOCCOCCOCCNc1nc(N2CCN(C(=O)CCCCCCCCCCNC(=O)Cn3cc(CCCCCN)nn3)CC2)nc(N2CCN(C(=O)CCCCCCCCCCNC(=O)[C@H](CO)n3cc(CCCCCN)nn3)CC2)n1	i	i	i	i	i	i
O=C(Nc1nc(-c2ccccc2)cs1)c1ccccc1NS(=O)(=O)c1ccc(F)cc1	69.5	i	?	i	i	i
Cc1cc(C(=O)CCl)c(C)n1CCc1ccc(F)cc1	88	i	i	56	i	i
COc1ccc2oc(C(=O)N3CCc4ccccc43)c(C)c2c1	i	i	i	i	-55	i
CCc1nc2c(OCc3ccc(C(F)(F)F)cc3)cccn2c1N(C)C(=O)c1ccco1	nt	i	nt	i	i	i
CCN1CCN(S(=O)(=O)c2ccc(Cl)c(C(=O)N(C)Cc3cccs3)c2)CC1	i	i	i	i	-52	i
Nc1ncnn1Cc1ccccc1	nt	i	i	i	i	i
CCCCC[C@@H](C)N1C[C@H](COCc2ccccc2)Oc2cc(N3CCC[C@H]3C(N)=O)ccc2S1(=O)=O	nt	nt	nt	nt	nt	i
N#C/C(=N\Nc1cccc(C(F)(F)F)c1)C(=O)c1csc(-c2cccnc2)n1	i	53.4	i	i	i	i
Cc1ccc(NC(=O)C2CCN(S(=O)(=O)c3c(C)noc3/C=C/c3ccco3)CC2)nc1	72.2	i	i	i	i	i
COc1ccc(C)cc1Nc1n[n+](-c2ccccc2)c(-c2ccc(OC)c(OC)c2OC)s1	i	i	i	i	i	i
CC(C)(C)c1ccc(O)c(N=Cc2cc(Br)ccc2O)c1	i	i	i	i	i	51.9

Compound activity as filed in PubChem.
